# In ChEMBL document CHEMBL1201862, “PubChem BioAssay data set” (2004):
# The campaign covered roughly 44,000 sequences. About 3,500 (8%) were called active. Rule as the data show it: active = GI50 up to about 1.1 µM and inactive = higher. A selection follows. Entries with a potency or affinity are not part of this list.
# Test system: PC-3
row,Substance,GI50 [µM]
1,"[Bis(aminomethyl)pentamethylenesilane]tetrachloropaltinum(IV), CHEMBL2146204",1.83
2,"[Bis(aminomethyl)dimethylsilane]tetrachloroplatinum(IV), CHEMBL2146190",22.9
3,"[Bis(aminomethyl)tetramethylenesilane]tetrachloropaltinum(IV), CHEMBL2146189",8.36
4,"CISPLATIN, CHEMBL11359",5.01
5,"[Bis(aminomethyl)tetramethylenesilane]dichloropaltinum(II), CHEMBL2146205",7.19
6,"[Bis(aminomethyl)pentamethylenesilane]dichloropaltinum(II), CHEMBL2146202",1.64
